Records with an inconclusive call do not appear. Activity calls are given as the source filed them. Unless noted, calls follow the shape of the dose curve; as a rule, active = well fitted inhibition curve with a large enough effect; inconclusive = small, poorly fitted or top-dose-only effect; inactive = flat fitted curve, though single readings scatter.
Experiments:
[1] = qHTS profiling for inhibitors of Plasmodium falciparum proliferation (AID 504749); also: nearly all actives have a fitted effect of over 60% in size; also: potency is read from the fitted curve at half-maximal effect;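 as to activity, negative = inhibition: 0% = DMSO vehicle and full inhibition = artemisinin control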; conditions: P. falciparum in erythrocytes, SYBR Green DNA, 72 h, at 28.7 µM (top of the series)
Summary of the method: (§1)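 P. falciparum-infected erythrocytes (0.3% parasitemia, 2.5% hematocrit final) were exposed to compounds for 72 h at 37 C in 5% CO2, then lysed with SYBR Green buffer overnight at room temperature; parasite DNA fluorescence was normalized to artemisinin and DMSO controls.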

3D7 = test: as above; conditions: P. falciparum in erythrocytes, SYBR Green DNA, 72 h; series mostly up to 28.7 µM
Summary of the method: as §1

AA1029 = test: as above; conditions: P. falciparum in erythrocytes, SYBR Green DNA, 72 h; series mostly up to 28.7 µM
Summary of the method: as §1

AS120 = test: as above; conditions: P. falciparum in erythrocytes, SYBR Green DNA, 72 h; series mostly up to 28.7 µM
Summary of the method: as §1

ATS189 = test: as above; conditions: P. falciparum in erythrocytes, SYBR Green DNA, 72 h; series mostly up to 28.7 µM
Summary of the method: as §1

ATS95 = test: as above; conditions: P. falciparum in erythrocytes, SYBR Green DNA, 72 h; series mostly up to 28.7 µM
Summary of the method: as §1

C2A = test: as above; conditions: P. falciparum in erythrocytes, SYBR Green DNA, 72 h; series mostly up to 28.7 µM
Summary of the method: as §1

CP185 = test: as above; conditions: P. falciparum in erythrocytes, SYBR Green DNA, 72 h; series mostly up to 28.7 µM
Summary of the method: as §1

CP191 = test: as above; conditions: P. falciparum in erythrocytes, SYBR Green DNA, 72 h; series mostly up to 28.7 µM
Summary of the method: as §1

CP192 = test: as above; conditions: P. falciparum in erythrocytes, SYBR Green DNA, 72 h; series mostly up to 28.7 µM
Summary of the method: as §1

CP194 = test: as above; conditions: P. falciparum in erythrocytes, SYBR Green DNA, 72 h; series mostly up to 28.7 µM
Summary of the method: as §1

CP201 = test: as above; conditions: P. falciparum in erythrocytes, SYBR Green DNA, 72 h; series mostly up to 28.7 µM
Summary of the method: as §1

CP211 = test: as above; conditions: P. falciparum in erythrocytes, SYBR Green DNA, 72 h; series mostly up to 28.7 µM
Summary of the method: as §1

7G8 = test: as above; conditions: P. falciparum in erythrocytes, SYBR Green DNA, 72 h; series mostly up to 28.7 µM
Summary of the method: as §1

CP203 = test: as above; conditions: P. falciparum in erythrocytes, SYBR Green DNA, 72 h; series mostly up to 28.7 µM
Summary of the method: as §1

[2] = qHTS drug screen for cell cycle checkpoint inhibitors in PARPi-resistant BRCA-mutant ovarian cancer cell lines. (AID 1963452; calls by dose curve); conditions: PEO1/OlaR viability, CellTiter-Glo luminescence, 96 h, stronger effect = lower value
Summary of the method: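 PEO1, PEO4 and PEO1/OlaR ovarian cancer cells, 600 per well, exposed 96 h at 37C to a dilution series. Viability read by CellTiter-Glo luminescence, normalized to DMSO and empty wells; activity summarized as Z-AUC.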

[3] = qHTS for identification of novel therapeutic agents for treatment of microphthalmiaassociated transcription factor (MiT) renal cell carcinoma (RCC) (AID 1963991); conditions: CellTiter-Glo, 48 h, stronger effect = lower value;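 also: curves scaled with 100% = DMSO viability and 0% = empty wells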
Summary of the method: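 UOK109/UOK124/UOK145 (TFE3 fusions, three partners); 500 cells/well; MIPE v4.0, 1912 cpds, 11 conc.; 48 h, 37 C; CellTiter-Glo, 15 min RT; lum. Norm.: DMSO 100%, empty 0%.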

[4] = measured here: PEO1 parental Z-AUC

CC(CCc1ccc(O)cc1)NCCc1ccc(O)c(O)c1 (stereo not drawn)
inactive: activity, negative = inhibition ([1]; parasite line A) 7.14% | activity, negative = inhibition ([1]; parasite line B) -3.6% | Potency (3D7) | Potency (AA1029) | Potency (AS120) | Potency (ATS189) | Potency (ATS95) | Potency (C2A) | Potency (CP185) | Potency (CP191) | Potency (CP192) | Potency (CP194) | Potency (CP201) | Potency (CP211)

Cc1cn([C@H]2C[C@H](N=[N+]=[N-])[C@@H](CO)O2)c(=O)[nH]c1=O
inactive: activity, negative = inhibition ([1]; parasite line A) -7.84% | activity, negative = inhibition ([1]; parasite line B) 9.23% | Potency (3D7) | Potency (7G8) | Potency (AA1029) | Potency (AS120) | Potency (ATS189) | Potency (ATS95) | Potency (C2A) | Potency (CP185) | Potency (CP191) | Potency (CP192) | Potency (CP194) | Potency (CP201) | Potency (CP203) | Potency (CP211)

CC(C)C(=O)Nc1ccc([N+](=O)[O-])c(C(F)(F)F)c1
0.418: Z-AUC ([2]; measured here: PEO4 Z-AUC)
-0.423: Z-AUC [2, 4]
inactive: Z-AUC [2] -1.15 | activity, negative = inhibition ([1]; parasite line A) 5.81% | activity, negative = inhibition ([1]; parasite line B) 10.3% | Potency (3D7) | Potency (AA1029) | Potency (AS120) | Potency (ATS189) | Potency (ATS95) | Potency (C2A) | Potency (CP185) | Potency (CP191) | Potency (CP192) | Potency (CP194) | Potency (CP201) | Potency (CP211)

O=c1[nH]cc(F)c(=O)[nH]1
inactive: Z-AUC [2] 0.953 | activity, negative = inhibition ([1]; parasite line B) -26.3% | Potency (ATS189)
0.136: Z-AUC ([2]; measured here: PEO4 Z-AUC)
0.582: Z-AUC [2, 4]
active: Potency (7G8) 12.6 µM

Cc1cn([C@H]2C=C[C@@H](CO)O2)c(=O)[nH]c1=O
inactive: activity, negative = inhibition ([1]; parasite line A) 2.38% | activity, negative = inhibition ([1]; parasite line B) -3.42% | Potency (3D7) | Potency (7G8) | Potency (AA1029) | Potency (AS120) | Potency (ATS189) | Potency (ATS95) | Potency (C2A) | Potency (CP185) | Potency (CP191) | Potency (CP192) | Potency (CP194) | Potency (CP201) | Potency (CP211)
0.139: z-score ([3]; TFE3-RCC viability, measured here: UOK124 Z-AUC)
0.201: z-score ([3]; TFE3-RCC viability, measured here: UOK145 Z-AUC)
0.266: z-score ([3]; TFE3-RCC UOK109 viability, measured here: UOK109 Z-AUC)

CC(COc1ccccc1)N(CCCl)Cc1ccccc1 (stereo not drawn)
1.15: Z-AUC ([2]; measured here: PEO4 Z-AUC)
active: Potency (7G8) 12.6 µM
inactive: Z-AUC [2] 1.41 | activity, negative = inhibition ([1]; parasite line A) 7.32% | activity, negative = inhibition ([1]; parasite line B) 2.35% | Potency (3D7) | Potency (C2A) | Potency (CP185) | Potency (CP191) | Potency (CP192) | Potency (CP201) | Potency (CP211)
1.02: Z-AUC [2, 4]

Cc1ccc(-c2cc(C(F)(F)F)nn2-c2ccc(S(N)(=O)=O)cc2)cc1
0.566: Z-AUC [2, 4]
1.1: Z-AUC ([2]; measured here: PEO4 Z-AUC)
inactive: Z-AUC [2] 1.19 | Potency (CP185)

— PubChem BioAssay (NCATS)
